Values joined by “and” are separate entries in the source; they are usually repeats but may differ in a detail not shown here. Equal entries are not always repeated. The panel holds about 83,000 compounds, 20% with a hit somewhere; the sample as a whole holds those more often.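 Single-concentration screen, 48 h exposure, 96-well plates. Endpoint: percent growth. Below 10 = active.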 The source holds several records for some structures; these can differ, active in one and inactive in another. Active and inactive are the calls of the source.
Experiments:
Test in all cases: NCI-60 one-dose screen, 48 h (100 = growth as untreated, 0 = no growth, -100 = all killed)
Conditions in all cases: 10 µM unless noted
[1] = test system: HCT-15 colon
[2] = test system: HT29 colon
[3] = test system: SNB-75 CNS
[4] = test system: SNB-19 CNS
[5] = test system: U251 CNS
[6] = test system: PC-3 prostate
[7] = test system: SK-MEL-5 melanoma
[8] = test system: UACC-62 melanoma
[9] = test system: LOX IMVI melanoma
[10] = test system: SK-MEL-28 melanoma
[11] = test system: SK-MEL-2 melanoma
[12] = test system: EKVX NSCLC
[13] = test system: SN12C renal
[14] = test system: UO-31 renal
[15] = test system: TK-10 renal
[16] = test system: CAKI-1 renal
[17] = test system: A498 renal
[18] = test system: CCRF-CEM leukemia
[19] = test system: MOLT-4 leukemia
[20] = test system: ACHN renal

SMILES | growth [1] | growth [2] | growth [3] | growth [4] | growth [5] | growth [6] | growth [7] | growth [8] | growth [9] | growth [10] | growth [11] | growth [12] | growth [13] | growth [14] | growth [15] | growth [16] | growth [17] | growth [18] | growth [19] | growth [20]
COc1ccc2cc3[n+](cc2c1OC)CCc1cc2c(cc1-3)OCO2 | 105% (inactive) and 93.4% (inactive) | 93.8% (inactive) and 74.1% (inactive) | 85.5% (inactive) and 81% (inactive) | 38.6% (inactive) and 42.2% (inactive) | 25.2% (inactive) and 28.7% (inactive) | 60.1% (inactive) and 60.6% (inactive) | 7.33% (active) and 24.3% (inactive) | 54.8% (inactive) and 64.9% (inactive) | 83.6% (inactive) and 86.5% (inactive) | 94% (inactive) | 90.7% (inactive) and 104% (inactive) | 26.3% (inactive) and 65.5% (inactive) | 30.2% (inactive) and 49.2% (inactive) | 76.3% (inactive) and 84.2% (inactive) | 137% (inactive) and 98.3% (inactive) | 81.7% (inactive) and 89.8% (inactive) | 86.8% (inactive) and 90.8% (inactive) | 70.8% (inactive) and 67% (inactive) | 66% (inactive) and 54.8% (inactive) | –
Cn1cnc([N+](=O)[O-])c1Sc1ncnc2nc[nH]c12 | 83.6% (inactive) and 95.5% (inactive) | 59.4% (inactive) and 73.2% (inactive) | 39.2% (inactive) and 58% (inactive) | 96.8% (inactive) and 110% (inactive) | 78.6% (inactive) and 93.7% (inactive) | 76.6% (inactive) and 91.5% (inactive) | 77.9% (inactive) | 20.2% (inactive) and 35.8% (inactive) | 22.4% (inactive) and 22.5% (inactive) | 105% (inactive) and 116% (inactive) | 57.7% (inactive) and 74.8% (inactive) | 83.3% (inactive) and 109% (inactive) | – | 63.4% (inactive) and 69% (inactive) | 52.8% (inactive) and 44.3% (inactive) | 49.2% (inactive) and 75.8% (inactive) | 87.7% (inactive) and 103% (inactive) | 48% (inactive) and 42.6% (inactive) | 66.1% (inactive) and 56.6% (inactive) | 84% (inactive) and 121% (inactive)
CC1=C(/C=C/C(C)=C/C=C/C(C)=C/C(=O)Nc2ccc(O)cc2)C(C)(C)CCC1 | 57% (inactive) | 34.6% (inactive) | 57.6% (inactive) | 80.2% (inactive) | 66.8% (inactive) | 52.2% (inactive) | 43.9% (inactive) | 22% (inactive) | 2.64% (active) | 61.7% (inactive) | 78.6% (inactive) | 64.7% (inactive) | 39.2% (inactive) | -4.99% (active) | 103% (inactive) | 47% (inactive) | 71.4% (inactive) | 19.5% (inactive) | 7.55% (active) | 52.2% (inactive)
O=C(c1ccc(Cl)cc1)C(NCCO)c1ccc(Cl)cc1 (stereo unspecified) | 99.7% (inactive) and 99% (inactive) | 109% (inactive) and 92.2% (inactive) | 90.1% (inactive) and 81.8% (inactive) | 101% (inactive) and 97.6% (inactive) | 95.9% (inactive) and 102% (inactive) | 81.9% (inactive) and 84.4% (inactive) | 91.9% (inactive) and 105% (inactive) | 85.3% (inactive) and 79.9% (inactive) | 94.8% (inactive) and 96.1% (inactive) | 111% (inactive) and 105% (inactive) | 102% (inactive) | 103% (inactive) | 99.6% (inactive) and 100% (inactive) | 80.6% (inactive) and 83.8% (inactive) | 105% (inactive) and 98.6% (inactive) | 102% (inactive) | 92.7% (inactive) and 110% (inactive) | 99.7% (inactive) and 129% (inactive) | 86.6% (inactive) and 96.6% (inactive) | 120% (inactive) and 102% (inactive)
S=C1SCN(Cc2ccccc2)CN1Cc1ccccc1 | 39.8% (inactive) | 65.4% (inactive) | 76.1% (inactive) | 96.4% (inactive) | 80.2% (inactive) | 46.6% (inactive) | 87.1% (inactive) | 82.5% (inactive) | 69.3% (inactive) | 103% (inactive) | 85% (inactive) | 98.5% (inactive) | 90.5% (inactive) | 26.7% (inactive) | 75.2% (inactive) | 76.1% (inactive) | 74.4% (inactive) | 40.4% (inactive) | 70.6% (inactive) | –
CC1=C(/C=C/C(C)=C/C=C/C(C)=C/C=N/NC(=S)NC(=S)N/N=C/C=C(C)/C=C/C=C(C)/C=C/C2=C(C)CCCC2(C)C)C(C)(C)CCC1 | 26.5% (inactive) and -6.65% (active) | -0.991% (active) and -29.3% (active) | -4.78% (active) and -40% (active) | 36.2% (inactive) and 16.3% (inactive) | -61.8% (active) and -94.4% (active) | -1.77% (active) and -12.4% (active) | -63% (active) and -96.5% (active) | -60% (active) and -75.5% (active) | -100% (active) and -93.6% (active) | -24.4% (active) and -57.5% (active) | -66.4% (active) and -84.6% (active) | 36% (inactive) and 25.5% (inactive) | -29% (active) and -55.2% (active) | -36% (active) and -47.4% (active) | -8.64% (active) and -42.5% (active) | -37.9% (active) and -20.1% (active) | 23.6% (inactive) and -47.4% (active) | -16.5% (active) and -23.4% (active) | -22.2% (active) and -41.2% (active) | 38.9% (inactive) and 10.2% (inactive)
CC(=O)c1ccccc1O | 112% (inactive) and 105% (inactive) and 223% (inactive) | 107% (inactive) and 99.2% (inactive) and 111% (inactive) | 107% (inactive) and 93% (inactive) and 97.7% (inactive) | 102% (inactive) and 105% (inactive) and 94.1% (inactive) | 108% (inactive) and 98.7% (inactive) and 104% (inactive) | 102% (inactive) and 83.5% (inactive) and 91.7% (inactive) | 100% (inactive) and 102% (inactive) | 101% (inactive) and 105% (inactive) | 100% (inactive) and 92.7% (inactive) and 103% (inactive) | 103% (inactive) and 91.7% (inactive) and 109% (inactive) | 107% (inactive) and 98.5% (inactive) and 111% (inactive) | 99.7% (inactive) and 108% (inactive) and 104% (inactive) | 98.1% (inactive) and 104% (inactive) and 98.7% (inactive) | 80% (inactive) and 90.5% (inactive) and 68.1% (inactive) | 104% (inactive) and 95.9% (inactive) and 95.7% (inactive) | 92.5% (inactive) and 99.4% (inactive) and 87.3% (inactive) | 92.5% (inactive) and 86.6% (inactive) | 107% (inactive) and 104% (inactive) and 101% (inactive) | 88.1% (inactive) and 91.6% (inactive) and 104% (inactive) | 105% (inactive) and 101% (inactive) and 104% (inactive)
O=C(Nc1ccc([N+](=O)[O-])cc1Cl)c1cc(Cl)ccc1O | -3.38% (active) and 0.947% (active) | -15.8% (active) and 3.08% (active) | -35.7% (active) and -48.7% (active) | 13.2% (inactive) and 21% (inactive) | 1.12% (active) and 16.7% (inactive) | 2.75% (active) and 6.39% (active) | -89% (active) | -65.7% (active) and -45.3% (active) | -17.5% (active) and -58.5% (active) | 5.94% (active) and -10% (active) | -53.2% (active) and -51.7% (active) | -3.89% (active) and 6.47% (active) | -6.44% (active) and 3.08% (active) | -43.8% (active) and -31.8% (active) | -5.15% (active) and 7.49% (active) | -0.639% (active) and -4.62% (active) | -22% (active) | -20% (active) and 9.33% (active) | -44.2% (active) and -6.34% (active) | –

Source: PubChem BioAssay (NCI)
